Laboratory results reported in PubChem BioAssay AID751 (NMMLSC, 2007).
Out of some 24,000 compounds screened, about 40 (0.2%) were called active.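 The calls were made as follows: active = inhibition of disassembly above about 33% (limit read from the data); inconclusive = likely self-fluorescent, control bead median signal at least 40; inactive = the rest.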 Many of the other results were omitted from the sample, so actives are more common in it than they were.

Test system: 26S proteasome (yeast, GFP-tagged, ATP-dependent disassembly)
Assay: blockers of yeast 26S proteasome breakdown – biochemical, bead-based flow cytometry, GFP-tagged proteasome, primary screen (AID 751);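 also: plate controls were ATP control with full disassembly for no effect and ATP-gamma-S intact proteasomes for full effect; higher percent means more bead fluorescence retained so stronger block of disassembly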
Details: anti-FLAG beads, active compounds read high, concentration not given here

| SMILES | inhibition of disassembly |
| --- | --- |
| Cc1cccc(-n2c(C)nc3cc(C(=O)N4CCC5(CC4)OCCO5)ccc32)c1 | 1.69% (inactive) |
| CC(C)c1ccc(O)c(CN2CCN(c3ccccc3)CC2)c1 | 0.72% (inactive) |
| CCOC(=O)C1=C(C)OC(N)=C(C(=O)OC)C12C(=O)Nc1ccc(Br)cc12 (stereo not given) | -0.24% (inactive) |
| COc1ccccc1N1CCN(C(CNC(=O)Oc2ccccc2)c2cccnc2)CC1 (stereo not given) | 19.4% (inactive) |
| O=C(NCC(c1cccnc1)N1CCN(c2ccccc2)CC1)Oc1ccccc1 (stereo not given) | 44.6% (active) |
